The values that follow come from ChEMBL document CHEMBL1961873, “Compounds: GSK PKIS; Assays: Nanosyn kinase panel” (2012).

Structures are written as SMILES.

By inhibition is commonly meant the relative decrease from the control value, in per cent.

The target in assay [1] is High affinity nerve growth factor receptor (Homo sapiens) (UniProt P04629). Particulars: at 1 µM.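 Further: each value is the mean percent inhibition of TRKA.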
Assay [2] deals with BDNF/NT-3 growth factors receptor (Homo sapiens) (UniProt Q16620). Particulars: at 0.1 µM.
BDNF/NT-3 growth factors receptor (Homo sapiens), sequence (Q16620 32-822 limits assumed): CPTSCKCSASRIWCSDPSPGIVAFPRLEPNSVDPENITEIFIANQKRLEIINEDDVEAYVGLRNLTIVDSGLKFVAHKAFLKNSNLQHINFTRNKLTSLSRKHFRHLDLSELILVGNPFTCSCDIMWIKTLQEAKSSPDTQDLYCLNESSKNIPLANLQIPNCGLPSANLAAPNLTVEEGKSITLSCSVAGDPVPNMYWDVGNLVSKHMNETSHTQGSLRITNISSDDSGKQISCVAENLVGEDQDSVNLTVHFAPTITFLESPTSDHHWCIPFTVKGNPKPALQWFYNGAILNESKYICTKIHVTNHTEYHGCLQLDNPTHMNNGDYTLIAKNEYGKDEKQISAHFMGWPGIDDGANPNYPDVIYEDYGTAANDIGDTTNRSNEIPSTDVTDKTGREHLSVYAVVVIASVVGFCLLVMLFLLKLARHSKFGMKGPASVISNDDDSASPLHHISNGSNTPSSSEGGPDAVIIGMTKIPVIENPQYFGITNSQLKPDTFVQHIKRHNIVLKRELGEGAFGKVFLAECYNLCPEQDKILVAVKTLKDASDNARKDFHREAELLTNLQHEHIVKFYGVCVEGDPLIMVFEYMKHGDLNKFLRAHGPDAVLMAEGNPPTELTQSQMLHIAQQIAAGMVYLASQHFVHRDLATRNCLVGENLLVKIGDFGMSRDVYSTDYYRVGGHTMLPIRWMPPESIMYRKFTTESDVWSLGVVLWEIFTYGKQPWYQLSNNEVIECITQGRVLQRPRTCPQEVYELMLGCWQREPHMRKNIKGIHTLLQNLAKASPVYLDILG
For assay [3] the target is unchanged. The note with it: at 1 µM.
Assay [4] deals with NT-3 growth factor receptor (Homo sapiens) (UniProt Q16288). Particulars: at 0.1 µM.
The target is the same in assay [5]. Particulars: at 1 µM.
Assay [6] has as its target T1, Tyrosine-protein kinase TXK (Homo sapiens) (UniProt P42681).
T1 sequence (whole entry): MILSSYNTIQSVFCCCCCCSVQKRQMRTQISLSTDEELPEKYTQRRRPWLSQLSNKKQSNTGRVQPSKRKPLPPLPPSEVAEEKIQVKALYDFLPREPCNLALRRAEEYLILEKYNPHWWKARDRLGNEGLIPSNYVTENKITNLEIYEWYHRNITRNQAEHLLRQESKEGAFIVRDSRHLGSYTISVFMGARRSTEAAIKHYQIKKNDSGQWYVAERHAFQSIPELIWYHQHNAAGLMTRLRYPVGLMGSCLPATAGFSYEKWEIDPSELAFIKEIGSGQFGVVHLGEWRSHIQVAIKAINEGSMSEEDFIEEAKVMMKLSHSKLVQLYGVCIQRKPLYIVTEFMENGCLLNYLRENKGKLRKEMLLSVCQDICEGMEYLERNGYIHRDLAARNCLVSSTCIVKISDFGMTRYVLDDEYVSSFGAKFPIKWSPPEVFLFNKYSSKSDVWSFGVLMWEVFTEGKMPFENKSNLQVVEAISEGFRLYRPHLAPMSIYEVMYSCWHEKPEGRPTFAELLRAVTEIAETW
Particulars: at 0.1 µM.

Assay [7] concerns the target T1, Tyrosine-protein kinase TXK (Homo sapiens). Particulars: at 1 µM.
The target in assay [8] is Non-receptor tyrosine-protein kinase TYK2 (Homo sapiens) (UniProt P29597). The note with it: at 0.1 µM.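 Further: each value is a mean of the inhibition readings.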
Non-receptor tyrosine-protein kinase TYK2 (Homo sapiens), sequence (P29597 whole entry): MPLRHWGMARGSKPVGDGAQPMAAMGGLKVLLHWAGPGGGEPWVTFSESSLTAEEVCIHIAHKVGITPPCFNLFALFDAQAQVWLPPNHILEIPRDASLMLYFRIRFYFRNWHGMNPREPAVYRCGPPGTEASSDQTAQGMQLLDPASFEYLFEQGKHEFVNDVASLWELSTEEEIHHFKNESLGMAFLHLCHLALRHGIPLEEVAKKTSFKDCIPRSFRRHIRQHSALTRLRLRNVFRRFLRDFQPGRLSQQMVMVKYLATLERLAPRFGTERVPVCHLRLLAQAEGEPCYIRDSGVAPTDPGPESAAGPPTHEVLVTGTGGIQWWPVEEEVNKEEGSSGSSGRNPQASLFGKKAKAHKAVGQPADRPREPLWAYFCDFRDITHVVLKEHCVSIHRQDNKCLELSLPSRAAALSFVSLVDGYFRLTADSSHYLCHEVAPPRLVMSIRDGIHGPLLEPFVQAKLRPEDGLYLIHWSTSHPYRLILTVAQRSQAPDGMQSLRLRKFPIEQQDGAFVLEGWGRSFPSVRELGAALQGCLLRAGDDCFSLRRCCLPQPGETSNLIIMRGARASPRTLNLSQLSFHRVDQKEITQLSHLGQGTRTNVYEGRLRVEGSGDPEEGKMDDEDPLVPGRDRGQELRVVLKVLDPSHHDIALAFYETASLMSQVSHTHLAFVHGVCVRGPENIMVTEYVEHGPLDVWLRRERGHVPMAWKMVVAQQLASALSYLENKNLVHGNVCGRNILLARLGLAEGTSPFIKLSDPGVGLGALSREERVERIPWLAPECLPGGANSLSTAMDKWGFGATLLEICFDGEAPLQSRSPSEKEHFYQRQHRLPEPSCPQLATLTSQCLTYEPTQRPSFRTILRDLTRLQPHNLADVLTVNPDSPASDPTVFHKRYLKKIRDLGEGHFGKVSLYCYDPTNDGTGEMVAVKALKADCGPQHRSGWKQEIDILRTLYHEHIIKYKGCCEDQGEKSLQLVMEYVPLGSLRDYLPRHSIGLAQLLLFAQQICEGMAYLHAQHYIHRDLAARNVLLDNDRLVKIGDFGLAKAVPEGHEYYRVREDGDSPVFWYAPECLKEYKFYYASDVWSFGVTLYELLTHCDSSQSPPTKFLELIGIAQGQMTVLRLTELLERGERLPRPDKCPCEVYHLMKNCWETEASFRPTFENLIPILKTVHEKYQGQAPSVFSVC
Assay [9] concerns the target T2, Dual specificity protein kinase TTK (Homo sapiens) (UniProt P33981).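 Further: reported figures are mean TTK inhibition at 1 µM.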
T2 sequence (whole entry): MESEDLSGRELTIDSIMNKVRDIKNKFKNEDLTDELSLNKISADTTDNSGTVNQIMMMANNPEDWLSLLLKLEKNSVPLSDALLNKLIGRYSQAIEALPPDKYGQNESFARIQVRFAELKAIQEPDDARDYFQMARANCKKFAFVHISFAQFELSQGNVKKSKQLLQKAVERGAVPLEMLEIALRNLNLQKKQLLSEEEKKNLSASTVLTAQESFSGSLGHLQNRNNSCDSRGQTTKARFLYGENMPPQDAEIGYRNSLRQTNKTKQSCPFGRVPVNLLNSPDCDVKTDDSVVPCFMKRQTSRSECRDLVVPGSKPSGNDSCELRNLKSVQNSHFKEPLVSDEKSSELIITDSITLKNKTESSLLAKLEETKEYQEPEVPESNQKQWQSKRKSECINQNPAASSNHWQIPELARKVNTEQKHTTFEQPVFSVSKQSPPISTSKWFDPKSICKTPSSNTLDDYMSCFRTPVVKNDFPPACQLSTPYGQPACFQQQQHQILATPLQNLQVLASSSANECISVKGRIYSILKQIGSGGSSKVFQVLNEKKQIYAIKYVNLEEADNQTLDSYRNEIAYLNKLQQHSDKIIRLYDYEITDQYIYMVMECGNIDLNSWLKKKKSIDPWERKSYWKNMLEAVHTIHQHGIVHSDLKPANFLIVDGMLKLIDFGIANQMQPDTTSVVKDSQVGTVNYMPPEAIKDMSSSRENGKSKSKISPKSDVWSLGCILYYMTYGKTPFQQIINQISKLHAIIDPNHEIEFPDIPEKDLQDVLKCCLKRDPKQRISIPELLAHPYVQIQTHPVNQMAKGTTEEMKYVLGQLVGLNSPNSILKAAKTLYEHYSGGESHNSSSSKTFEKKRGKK
The note with it: at 1 µM.

For assay [10], the target named is T3, Aurora kinase A (Homo sapiens) (UniProt O14965).
T3 sequence (whole entry): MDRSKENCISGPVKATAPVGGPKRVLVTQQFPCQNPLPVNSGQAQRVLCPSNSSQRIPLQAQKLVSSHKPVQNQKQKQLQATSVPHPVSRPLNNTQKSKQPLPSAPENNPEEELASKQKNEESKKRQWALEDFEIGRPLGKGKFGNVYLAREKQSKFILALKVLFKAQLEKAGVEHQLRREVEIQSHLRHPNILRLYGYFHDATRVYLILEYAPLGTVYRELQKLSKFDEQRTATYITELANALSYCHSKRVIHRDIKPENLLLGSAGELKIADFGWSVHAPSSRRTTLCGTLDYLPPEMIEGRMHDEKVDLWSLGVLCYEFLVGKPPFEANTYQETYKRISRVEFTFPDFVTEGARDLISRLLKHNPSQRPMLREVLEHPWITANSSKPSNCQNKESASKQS
The note with it: at 0.1 µM.

Assay [11] deals with T3, Aurora kinase A (Homo sapiens). The note with it: at 1 µM.
The target in assay [12] is Aurora kinase B (Homo sapiens) (UniProt Q96GD4). The note with it: at 0.1 µM.
Aurora kinase B (Homo sapiens), sequence (Q96GD4 whole entry): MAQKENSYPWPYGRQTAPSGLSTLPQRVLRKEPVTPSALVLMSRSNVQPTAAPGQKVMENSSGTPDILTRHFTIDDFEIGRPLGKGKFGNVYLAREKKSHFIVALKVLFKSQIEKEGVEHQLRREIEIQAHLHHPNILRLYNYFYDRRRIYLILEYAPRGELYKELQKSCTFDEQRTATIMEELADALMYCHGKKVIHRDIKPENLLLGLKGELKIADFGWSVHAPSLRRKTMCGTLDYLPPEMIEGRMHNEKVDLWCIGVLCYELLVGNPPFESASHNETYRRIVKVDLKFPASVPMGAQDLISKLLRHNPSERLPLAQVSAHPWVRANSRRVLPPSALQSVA
For assay [13] the target is unchanged. Particulars: at 1 µM.
For assay [14], the target named is T4, Aurora kinase C (Homo sapiens) (UniProt Q9UQB9).
T4 sequence (whole entry): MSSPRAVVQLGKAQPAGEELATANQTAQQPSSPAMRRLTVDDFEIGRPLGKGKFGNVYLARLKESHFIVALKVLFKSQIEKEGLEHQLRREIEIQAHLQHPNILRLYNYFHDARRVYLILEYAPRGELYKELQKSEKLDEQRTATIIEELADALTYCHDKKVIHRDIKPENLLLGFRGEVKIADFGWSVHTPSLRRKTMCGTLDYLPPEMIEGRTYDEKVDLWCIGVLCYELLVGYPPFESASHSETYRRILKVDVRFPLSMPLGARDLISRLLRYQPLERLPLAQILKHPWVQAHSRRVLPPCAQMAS
The note with it: at 0.1 µM.

Assay [15] has as its target T4, Aurora kinase C (Homo sapiens). The note with it: at 1 µM.
Assay [16] addresses Serine/threonine-protein kinase 10 (Homo sapiens) (UniProt O94804). Particulars: at 0.1 µM.
Assay [17] has the same target. Particulars: at 1 µM.
In assay [18] the target is T5, Mitogen-activated protein kinase kinase kinase kinase 2 (Homo sapiens) (UniProt Q12851).
T5 sequence (whole entry): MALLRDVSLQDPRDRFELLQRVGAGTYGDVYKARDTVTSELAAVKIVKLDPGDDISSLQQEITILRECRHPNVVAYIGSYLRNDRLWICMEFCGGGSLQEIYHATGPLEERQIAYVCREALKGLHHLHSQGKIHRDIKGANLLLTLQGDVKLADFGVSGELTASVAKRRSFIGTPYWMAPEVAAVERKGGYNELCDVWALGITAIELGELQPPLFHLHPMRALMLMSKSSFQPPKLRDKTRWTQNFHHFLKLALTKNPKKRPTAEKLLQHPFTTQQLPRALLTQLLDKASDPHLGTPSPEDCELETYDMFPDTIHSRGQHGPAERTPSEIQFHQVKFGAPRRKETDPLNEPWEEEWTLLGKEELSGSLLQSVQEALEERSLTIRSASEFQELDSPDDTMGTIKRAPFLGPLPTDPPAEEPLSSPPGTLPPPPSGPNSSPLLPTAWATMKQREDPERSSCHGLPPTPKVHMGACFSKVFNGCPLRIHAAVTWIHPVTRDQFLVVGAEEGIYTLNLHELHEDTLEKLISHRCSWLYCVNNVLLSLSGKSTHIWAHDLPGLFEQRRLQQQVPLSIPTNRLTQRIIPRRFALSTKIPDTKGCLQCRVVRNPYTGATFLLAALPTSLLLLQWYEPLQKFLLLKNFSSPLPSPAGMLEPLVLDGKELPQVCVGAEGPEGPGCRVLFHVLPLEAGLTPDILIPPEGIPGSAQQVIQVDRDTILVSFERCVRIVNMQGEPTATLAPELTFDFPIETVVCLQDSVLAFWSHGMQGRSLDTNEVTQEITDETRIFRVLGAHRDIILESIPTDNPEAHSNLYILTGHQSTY
The note with it: at 0.1 µM.

Assay [19] has as its target T5, Mitogen-activated protein kinase kinase kinase kinase 2 (Homo sapiens). The note with it: at 1 µM.
Assay [20] concerns the target Mitogen-activated protein kinase kinase kinase kinase 4 (Homo sapiens) (UniProt O95819). The note with it: at 0.1 µM.

Mitogen-activated protein kinase kinase kinase kinase 4 (Homo sapiens), sequence (O95819 2-1239 limits assumed): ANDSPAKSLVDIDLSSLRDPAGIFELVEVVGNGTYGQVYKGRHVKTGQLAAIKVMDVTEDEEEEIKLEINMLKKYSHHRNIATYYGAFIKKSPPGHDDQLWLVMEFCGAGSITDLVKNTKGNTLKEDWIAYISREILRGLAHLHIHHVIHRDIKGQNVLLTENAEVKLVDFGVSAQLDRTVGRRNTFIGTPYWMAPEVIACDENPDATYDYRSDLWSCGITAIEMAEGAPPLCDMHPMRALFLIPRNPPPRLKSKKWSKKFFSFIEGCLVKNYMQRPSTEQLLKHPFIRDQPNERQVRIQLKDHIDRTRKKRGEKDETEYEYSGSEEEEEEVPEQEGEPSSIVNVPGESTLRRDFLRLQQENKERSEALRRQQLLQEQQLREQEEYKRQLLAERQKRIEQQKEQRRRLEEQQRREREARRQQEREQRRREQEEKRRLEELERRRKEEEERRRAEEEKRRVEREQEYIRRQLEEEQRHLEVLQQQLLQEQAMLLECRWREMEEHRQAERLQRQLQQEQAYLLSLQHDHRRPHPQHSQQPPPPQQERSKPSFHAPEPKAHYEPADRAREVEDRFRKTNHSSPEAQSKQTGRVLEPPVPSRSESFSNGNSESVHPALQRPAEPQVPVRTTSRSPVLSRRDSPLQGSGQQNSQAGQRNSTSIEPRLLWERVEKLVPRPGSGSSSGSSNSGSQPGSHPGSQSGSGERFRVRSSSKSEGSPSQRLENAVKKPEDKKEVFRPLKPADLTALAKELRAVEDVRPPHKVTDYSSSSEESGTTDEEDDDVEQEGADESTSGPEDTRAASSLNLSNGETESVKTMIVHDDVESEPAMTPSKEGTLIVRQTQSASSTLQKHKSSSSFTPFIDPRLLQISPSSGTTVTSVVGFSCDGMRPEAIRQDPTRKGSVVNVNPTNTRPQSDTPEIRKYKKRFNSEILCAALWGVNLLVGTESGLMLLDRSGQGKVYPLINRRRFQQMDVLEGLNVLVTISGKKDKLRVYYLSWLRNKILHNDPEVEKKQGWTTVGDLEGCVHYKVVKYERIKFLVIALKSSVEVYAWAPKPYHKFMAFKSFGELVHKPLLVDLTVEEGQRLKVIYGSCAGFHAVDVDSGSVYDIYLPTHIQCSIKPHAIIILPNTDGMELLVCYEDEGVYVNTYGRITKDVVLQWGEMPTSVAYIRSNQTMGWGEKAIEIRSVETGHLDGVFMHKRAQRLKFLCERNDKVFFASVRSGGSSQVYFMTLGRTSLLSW
Serine/threonine-protein kinase 10 (Homo sapiens), sequence (O94804 whole entry, looked up): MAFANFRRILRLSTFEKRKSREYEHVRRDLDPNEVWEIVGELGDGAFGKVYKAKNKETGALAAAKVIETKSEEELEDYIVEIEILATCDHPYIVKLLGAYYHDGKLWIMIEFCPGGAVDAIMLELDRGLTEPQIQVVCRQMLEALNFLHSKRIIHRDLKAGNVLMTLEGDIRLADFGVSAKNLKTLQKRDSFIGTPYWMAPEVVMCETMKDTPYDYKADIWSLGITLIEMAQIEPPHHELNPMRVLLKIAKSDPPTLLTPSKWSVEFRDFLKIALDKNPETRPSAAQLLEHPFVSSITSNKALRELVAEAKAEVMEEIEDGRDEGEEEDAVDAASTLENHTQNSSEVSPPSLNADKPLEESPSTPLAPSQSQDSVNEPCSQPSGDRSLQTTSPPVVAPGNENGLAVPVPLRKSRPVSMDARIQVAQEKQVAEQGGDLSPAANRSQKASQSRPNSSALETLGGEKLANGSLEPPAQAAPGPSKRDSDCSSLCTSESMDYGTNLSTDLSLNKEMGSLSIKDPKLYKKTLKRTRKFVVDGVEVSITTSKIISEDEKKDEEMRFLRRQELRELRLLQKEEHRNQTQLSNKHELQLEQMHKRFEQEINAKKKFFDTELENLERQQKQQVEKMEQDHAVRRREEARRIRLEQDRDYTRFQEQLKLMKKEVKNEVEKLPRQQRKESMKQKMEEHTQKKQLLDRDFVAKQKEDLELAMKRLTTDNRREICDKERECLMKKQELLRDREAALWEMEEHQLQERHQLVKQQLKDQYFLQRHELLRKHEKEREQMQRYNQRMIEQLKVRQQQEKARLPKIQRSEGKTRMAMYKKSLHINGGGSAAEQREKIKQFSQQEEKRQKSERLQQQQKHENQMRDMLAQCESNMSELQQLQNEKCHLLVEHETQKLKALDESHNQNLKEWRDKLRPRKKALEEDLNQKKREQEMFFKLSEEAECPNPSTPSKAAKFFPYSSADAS

Regarding `CCC(=O)Nc1ccc(C)c(-c2ccc(C(=O)NCC3CC3)cc2)c1`, the inhibition was 4.19% in assay [1]; 2.75% in [2]; 2.88% in assay [3]; 2.19% in [4]; 2.2% in [5]; 2.71% in [6]. Moreover, the inhibition in [7] was 1.4%; in assay [8] it was -2.17%; in assay [9], 8.22%; in [10], 1.72%; in assay [11], 4.11%; in [12], -0.16%. Besides, the inhibition in [13] is 3.49%; in [14], -1.01%; in [15] it was 3.82%; in assay [16], 1.74%; in assay [17], 5.36%; in assay [18] it was 0.41%. Also, the inhibition came to 1.16% in assay [19] and 4.98% in assay [20].

On to `O=C(NCC1CC1)c1ccc(-c2cccc(C(=O)NC3CC3)c2)cc1`, for which the inhibition was 0.79% in [1]; 0.56% in [2]; -1.04% in [3]; 2.02% in assay [4]; -1.15% in [5]; 2.43% in assay [6]. The inhibition in assay [7] is 5.31%; in assay [8], -2.99%; in assay [9], 3.09%; in assay [10], 1.42%; in assay [11] it was 6.45%; in [12], 2.04%. For the same molecule, the inhibition is 5.76% in [13]; 0.57% in assay [14]; 11.8% in assay [15]; 3.1% in [16]; -0.77% in assay [17]; 1.43% in assay [18]. Further, the inhibition in [19] worked out at 2.37%; in assay [20] it was 2.9%.

Turning to `Fc1ccc(-c2nc3n(c2-c2ccncc2)CCS3)cc1`, the inhibition in assay [1] is 1.45%; in assay [2], 2.62%; in assay [3], 0.16%; in [4] it was 2.96%; in assay [5], 3.11%; in assay [6], -0.13%. Moreover, the inhibition in assay [7] is -0.14%; in assay [8], -8.34%; in [9], 9.6%; in assay [10], -1.28%; in [11], 1.43%; in assay [12], -0.42%. For the same molecule, the inhibition was 2.92% in [13]; -1.97% in assay [14]; 13.6% in assay [15]; 1.88% in [16]; 6.87% in assay [17]; 1.36% in [18]. The figures for the inhibition in assay [19] and in assay [20] were 6.73% and 5.82%, respectively.

In the case of `COc1cc(Nc2ncc(-c3ccccc3)o2)cc(OC)c1OC`, the inhibition is 23.1% in assay [1]; 2.41% in [2]; 28.3% in assay [3]; 2.64% in assay [4]; 25.2% in [5]; 1.07% in assay [6]. Also, the inhibition in [7] was 16.2%; in [8], -2.24%; in assay [9] it was -1.01%; in assay [10] it was 15.7%; in assay [11], 75.5%; in [12], 10.1%. The inhibition in assay [13] worked out at 50%; in [14] it was 8.67%; in [15], 71.8%; in assay [16] it was 1.37%; in assay [17], 11.1%; in [18] it was 2.15%. Besides, the inhibition in assay [19] was found to be 11.5%; in assay [20], 2.13%.

Turning to `C[C@@H](Oc1cc(-n2cnc3ccc(OC4CCN(C)CC4)cc32)sc1C(N)=O)c1ccccc1Cl`, the inhibition in [1] came to 8.12%; in assay [2] it was 3.68%; in assay [3] it was 7.84%; in [4], 2.56%; in assay [5] it was 9.09%; in [6] it was 3.26%. Also, the inhibition was 19% in [7]; -3.41% in assay [8]; 8.91% in [9]; -0.97% in [10]; -0.02% in assay [11]; -0.58% in [12]. The inhibition in [13] is 1.75%; in assay [14], -3.34%; in assay [15], -1.29%; in assay [16], 50.1%; in assay [17], 81.4%; in assay [18], 2.18%. Further, the inhibition stood at 18.4% in assay [19] and 3.22% in [20].

With `O=C(Nc1n[nH]c2nc(-c3ccc(O)cc3)c(Br)cc12)C1CC1`, the inhibition in assay [1] stood at 12.3%; in assay [2], 5.55%; in assay [3] it was 14.5%; in assay [4], 5.79%; in [5], 16.4%; in assay [6], 4.99%. Moreover, the inhibition in [7] is 9.15%; in assay [8] it was -1.54%; in [9] it was 15.3%; in assay [10] it was 5.34%; in assay [11] it was 37.7%; in assay [12], 4.29%. Moreover, the inhibition was determined as 12.7% in [13]; 2.12% in assay [14]; 8.73% in assay [15]; 16.2% in assay [16]; 61.3% in [17]; 7% in assay [18]. Also, the results for the inhibition in assay [19] and in assay [20] were 34.4% and 32.2%, respectively.
